Inhibition data for 17 compounds are collected here from PubChem BioAssay.

“And” between values parts separate entries of the source, which are not always exact repeats. Equal entries are not always repeated. Values without a mark were called inactive. The source made the active and inactive calls. Cut-off read from the data, not from the text of the source, unless noted: active = inhibition above about 33%; inactive = the rest.

Assay [1] addresses Nuclear receptor coactivator 3 (Homo sapiens) (UniProt Q9Y6Q9). Description: NCOA3 GAL4-fusion reporter inhibition – cell-based, luminescence, quadruplicate, confirmation (AID 588792;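 active = mean inhibition over 43.08%, the solvent-only control mean plus 3 SD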;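 note: 0% = DMSO treated cells and 100% = gossypol at 36 µM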). As to conditions: HEK293 GAL4-SRC3 luciferase reporter, at 3.6 µM, active compounds read high.
Assay [2] concerns transactivating tegument protein VP16 (Human herpesvirus 1), Gal4-VP16 luciferase reporter. Nature of the assay: repression of VP16-driven luciferase reporter – cell-based, luminescence, high throughput, counter-screen for SRC3 inhibitor project (AID 588794; in the data active = inhibition above about 30%). As to conditions: mammalian cells, at 3.6 µM, active compounds read high. In general terms: In a reporter assay the amount or activity of a reporter protein is the signal.

The nature of assay [3]: StAR promoter reporter inhibitors, counter-screen for LRH-1 inverse agonist project, cell-based, luminescence, high throughput (AID 651611; in the data active = inhibition above about 28%). The conditions noted are these: StAR promoter luciferase reporter counterscreen, at 3.6 µM, active compounds read high. (In general: The purpose of a counterscreen is to sort out artefacts and off-target activity.)
Assay [4] addresses Nuclear receptor subfamily 5 group A member 2 (Homo sapiens) (UniProt O00482). Description: NR5A2 activity suppression in reporter cells – cell-based, luminescence, confirmation (AID 651613; in the data active = inhibition above about 42%;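 note: HEK293T cells co-transfected with LRH-1 and StAR promoter luciferase reporter; 0% = vehicle wells and 100% = parental cells lacking receptor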). The conditions noted are these: cell-based LRH-1 luciferase reporter, inverse agonism; at 3.6 µM; active compounds read high.
Assay [5] addresses Steroidogenic factor 1 (Homo sapiens) (UniProt Q13285). Description: inverse agonism at SF1 nuclear receptor – cell-based, luminescence, high throughput, counter-screen for LRH-1 inverse agonist project (AID 651614; in the data active = inhibition above about 44%;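 note: cells cotransfected with StAR promoter reporter and SF1 expression vector; 0% = vehicle on cells with receptor and 100% = vehicle on cells lacking receptor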). The conditions noted are these: cell-based SF1 luciferase reporter, at 3.6 µM, active compounds read high.
The nature of assay [6]: compounds suppressing VP16-driven luciferase signal – cell-based, luminescence, high throughput, counter-screen for LRH-1 inverse agonist project (AID 651615). As to conditions: Gal4-VP16 luciferase reporter cells, at 3.6 µM, active compounds read high.
Assay [7] has as its system transactivating tegument protein VP16 (Human herpesvirus 1). Nature of the assay: compounds suppressing VP16-driven luciferase signal – cell-based, luminescence, single concentration, counter-screen for SRC2 inhibitor project (AID 652007; in the data active = inhibition above about 36%). As to conditions: cell-based VP16 transactivation luciferase reporter, at 8.9 µM, active compounds read high.
Assay [8] concerns the target Nuclear receptor coactivator 2 (Homo sapiens) (UniProt Q15596). Description: inhibition of GAL4-SRC2 driven luciferase expression – cell-based, luminescence, HEK293, triplicate, confirmation (AID 652008;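 active = mean inhibition above 46.5%, the solvent-only control mean plus 3 SD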;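 note: 0% = DMSO-treated cells and 100% = Gossypol at 36 µM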). The conditions noted are these: HEK293 GAL4-SRC2 luciferase reporter, at 8.9 µM, active compounds read high.

Chain of Nuclear receptor subfamily 5 group A member 2 (Homo sapiens) (O00482 whole entry, looked up): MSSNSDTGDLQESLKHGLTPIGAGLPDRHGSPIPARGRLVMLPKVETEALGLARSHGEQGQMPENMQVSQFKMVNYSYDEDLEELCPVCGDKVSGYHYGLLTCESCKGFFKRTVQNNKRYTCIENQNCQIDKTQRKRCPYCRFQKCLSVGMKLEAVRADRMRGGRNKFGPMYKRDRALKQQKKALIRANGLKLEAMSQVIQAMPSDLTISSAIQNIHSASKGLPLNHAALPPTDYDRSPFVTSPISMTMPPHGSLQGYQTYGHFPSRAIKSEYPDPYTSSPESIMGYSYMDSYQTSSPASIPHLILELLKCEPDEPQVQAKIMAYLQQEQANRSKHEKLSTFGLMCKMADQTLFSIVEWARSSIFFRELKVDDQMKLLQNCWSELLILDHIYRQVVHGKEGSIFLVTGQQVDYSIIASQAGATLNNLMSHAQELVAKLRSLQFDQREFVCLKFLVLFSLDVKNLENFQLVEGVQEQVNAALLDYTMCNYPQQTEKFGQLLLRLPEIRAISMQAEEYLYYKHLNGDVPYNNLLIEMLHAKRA
Chain of Nuclear receptor coactivator 3 (Homo sapiens) (Q9Y6Q9 whole entry, looked up, the tested form may be a part): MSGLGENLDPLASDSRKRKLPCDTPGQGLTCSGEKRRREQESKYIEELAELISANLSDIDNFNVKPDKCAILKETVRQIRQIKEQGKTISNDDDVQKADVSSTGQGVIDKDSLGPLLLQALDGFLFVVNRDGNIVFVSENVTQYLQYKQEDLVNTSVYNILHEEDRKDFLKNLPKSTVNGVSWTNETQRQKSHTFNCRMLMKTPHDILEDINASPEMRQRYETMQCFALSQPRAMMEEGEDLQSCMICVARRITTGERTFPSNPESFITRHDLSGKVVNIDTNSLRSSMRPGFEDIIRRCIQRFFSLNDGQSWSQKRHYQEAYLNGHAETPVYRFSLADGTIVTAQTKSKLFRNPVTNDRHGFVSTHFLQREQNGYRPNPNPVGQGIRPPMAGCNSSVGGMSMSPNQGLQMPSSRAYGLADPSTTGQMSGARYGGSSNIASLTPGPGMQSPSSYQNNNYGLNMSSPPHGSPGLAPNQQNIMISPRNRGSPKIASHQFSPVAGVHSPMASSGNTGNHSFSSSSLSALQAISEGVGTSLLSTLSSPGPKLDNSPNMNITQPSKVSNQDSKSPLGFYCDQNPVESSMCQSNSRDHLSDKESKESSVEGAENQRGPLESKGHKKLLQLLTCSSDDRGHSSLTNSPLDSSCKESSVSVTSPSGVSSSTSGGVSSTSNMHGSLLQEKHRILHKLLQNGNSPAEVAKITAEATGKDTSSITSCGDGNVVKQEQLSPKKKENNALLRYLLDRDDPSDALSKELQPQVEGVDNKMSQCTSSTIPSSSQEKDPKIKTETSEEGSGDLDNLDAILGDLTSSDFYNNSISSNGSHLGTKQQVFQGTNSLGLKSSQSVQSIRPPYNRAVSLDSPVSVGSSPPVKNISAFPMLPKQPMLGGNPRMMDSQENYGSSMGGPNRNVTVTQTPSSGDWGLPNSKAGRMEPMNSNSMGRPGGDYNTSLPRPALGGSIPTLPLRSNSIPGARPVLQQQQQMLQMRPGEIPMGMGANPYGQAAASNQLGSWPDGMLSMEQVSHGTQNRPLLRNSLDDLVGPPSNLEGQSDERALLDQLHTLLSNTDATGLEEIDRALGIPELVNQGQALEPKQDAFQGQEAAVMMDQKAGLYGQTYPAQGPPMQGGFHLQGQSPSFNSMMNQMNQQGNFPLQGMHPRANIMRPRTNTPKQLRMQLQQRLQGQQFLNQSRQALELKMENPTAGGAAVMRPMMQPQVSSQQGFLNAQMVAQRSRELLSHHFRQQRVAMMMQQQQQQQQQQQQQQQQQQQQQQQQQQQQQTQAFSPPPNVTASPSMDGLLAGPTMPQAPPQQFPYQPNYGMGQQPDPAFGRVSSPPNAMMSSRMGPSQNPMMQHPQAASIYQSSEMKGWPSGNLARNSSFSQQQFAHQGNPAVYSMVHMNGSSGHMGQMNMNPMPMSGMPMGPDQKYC
Chain of Steroidogenic factor 1 (Homo sapiens) (Q13285 whole entry, looked up, the tested form may be a part): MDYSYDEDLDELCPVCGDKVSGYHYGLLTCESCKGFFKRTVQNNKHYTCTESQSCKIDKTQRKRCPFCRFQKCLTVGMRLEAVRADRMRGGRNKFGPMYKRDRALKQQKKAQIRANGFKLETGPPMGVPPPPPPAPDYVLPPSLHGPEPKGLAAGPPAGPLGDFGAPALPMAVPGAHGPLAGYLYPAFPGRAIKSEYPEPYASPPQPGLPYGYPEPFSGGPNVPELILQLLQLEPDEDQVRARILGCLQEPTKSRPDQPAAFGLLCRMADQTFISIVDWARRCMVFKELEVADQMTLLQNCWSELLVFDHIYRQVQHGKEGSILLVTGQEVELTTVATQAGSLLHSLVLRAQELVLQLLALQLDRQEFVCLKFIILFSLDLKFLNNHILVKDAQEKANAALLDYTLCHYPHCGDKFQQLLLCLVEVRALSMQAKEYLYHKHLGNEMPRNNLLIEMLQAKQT
Chain of Nuclear receptor coactivator 2 (Homo sapiens) (Q15596 whole entry, looked up, the tested form may be a part): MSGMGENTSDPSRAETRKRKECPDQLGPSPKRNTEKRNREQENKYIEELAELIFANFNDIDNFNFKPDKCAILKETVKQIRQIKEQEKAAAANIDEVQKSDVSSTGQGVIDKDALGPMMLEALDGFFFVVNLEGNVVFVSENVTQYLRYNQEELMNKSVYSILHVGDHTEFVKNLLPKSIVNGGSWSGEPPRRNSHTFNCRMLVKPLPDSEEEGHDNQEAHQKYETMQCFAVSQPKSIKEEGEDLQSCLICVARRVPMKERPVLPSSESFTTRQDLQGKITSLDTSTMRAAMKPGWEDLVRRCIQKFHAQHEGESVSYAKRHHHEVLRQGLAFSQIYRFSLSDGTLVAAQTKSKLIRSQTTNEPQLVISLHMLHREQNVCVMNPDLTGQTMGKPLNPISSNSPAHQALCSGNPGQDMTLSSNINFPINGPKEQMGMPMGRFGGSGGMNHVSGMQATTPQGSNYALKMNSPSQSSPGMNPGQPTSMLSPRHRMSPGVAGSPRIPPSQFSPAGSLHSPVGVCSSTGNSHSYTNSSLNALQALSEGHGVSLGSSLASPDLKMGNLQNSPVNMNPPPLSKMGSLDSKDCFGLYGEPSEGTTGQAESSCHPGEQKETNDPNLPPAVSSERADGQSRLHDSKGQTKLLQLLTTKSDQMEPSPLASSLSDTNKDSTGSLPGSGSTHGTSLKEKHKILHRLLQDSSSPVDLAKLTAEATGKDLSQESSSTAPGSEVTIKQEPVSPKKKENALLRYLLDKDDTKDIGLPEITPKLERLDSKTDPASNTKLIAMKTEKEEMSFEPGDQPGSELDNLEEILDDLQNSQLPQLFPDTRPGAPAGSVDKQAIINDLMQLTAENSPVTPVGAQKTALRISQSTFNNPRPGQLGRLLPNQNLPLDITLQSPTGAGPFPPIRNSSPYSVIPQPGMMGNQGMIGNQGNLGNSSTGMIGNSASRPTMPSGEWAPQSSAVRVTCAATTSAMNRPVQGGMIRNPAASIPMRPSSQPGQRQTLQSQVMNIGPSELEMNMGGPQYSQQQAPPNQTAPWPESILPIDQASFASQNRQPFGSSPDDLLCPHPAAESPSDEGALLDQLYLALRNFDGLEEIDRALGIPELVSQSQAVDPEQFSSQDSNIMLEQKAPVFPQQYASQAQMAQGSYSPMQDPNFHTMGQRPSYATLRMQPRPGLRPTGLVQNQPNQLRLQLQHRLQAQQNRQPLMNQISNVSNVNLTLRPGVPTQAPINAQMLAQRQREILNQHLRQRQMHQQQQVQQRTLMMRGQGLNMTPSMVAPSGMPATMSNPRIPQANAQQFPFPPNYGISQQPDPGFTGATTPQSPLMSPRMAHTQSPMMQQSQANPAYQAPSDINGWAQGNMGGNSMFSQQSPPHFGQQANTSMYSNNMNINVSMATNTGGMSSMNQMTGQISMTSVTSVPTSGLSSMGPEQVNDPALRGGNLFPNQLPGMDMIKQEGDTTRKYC

On to `Cn1c(CCN2CCN(c3ccccn3)CC2)nc2cc(NC(=O)COc3ccc(Cl)cc3)ccc21`, for which the inhibition in assay [1] was 18%; in assay [2], 33.9% (active); in assay [3] it was 29.2% (active); in assay [4], 49.8% (active); in assay [5], 51.4% (active); in assay [6], 51.6% (active).

Regarding `CCN1/C(=C/c2ccc3cc(C)ccc3[n+]2CC)Sc2cc(C)ccc21`, the inhibition is 26.1% in assay [1]; 64% (active) in assay [2]; 39.8% (active) in assay [3]; 108% (active) in assay [4]; 75.6% (active) in assay [5]; 83.3% (active) in assay [6].

`CC[C@@H](C(=O)[C@@H](C)[C@@H](O)[C@H](C)CCc1ccc(C)c(O)c1C(=O)O)[C@H]1O[C@](CC)([C@H]2CC[C@](O)(CC)[C@H](C)O2)C[C@@H]1C`: the inhibition in assay [1] is 26.4%; in assay [2] it was 58% (active); in assay [3] it was 60.5% (active); in assay [4], 51.9% (active); in assay [5], 61.2% (active); in assay [6], 60% (active).

As to `CC(C)N(c1ccccc1)c1ccc(NC(=O)CCl)cc1`, the inhibition in assay [1] was 29.3%; in assay [2], -9.17%; in assay [3], 32.8% (active); in assay [4] it was 72.4% (active); in assay [5], 60.9% (active); in assay [6] it was -7.77%. The inhibition in assay [7] is 17.1%; in assay [8], 33.1%.

For `O=C(Nc1sc2c(c1C(=O)O)CCCCC2)c1ccccc1`, the inhibition is -1.12% in assay [1]; 24.2% in assay [2]; 1.22% in assay [3]; 57% (active) in assay [4]; 59% (active) in assay [5]; 53.1% (active) in assay [6].

With `Cc1ccc(C(=O)C[n+]2cc(-c3ccc(C)cc3)n3c2CCCCC3)cc1`, the inhibition is 25.2% in assay [1]; 53.5% (active) in assay [2]; 38% (active) in assay [3]; 80.2% (active) in assay [4]; 75.7% (active) in assay [5]; 70.4% (active) in assay [6].

Take `Cc1ccc(S(=O)(=O)/C(=C/Cl)NC(=O)c2ccccc2)cc1`: the inhibition in assay [1] is 26%; in assay [2], 26.9%; in assay [3], 42.9% (active); in assay [4] it was 57.7% (active); in assay [5] it was 51.5% (active); in assay [6], 38.8% (active). Further, the inhibition in assay [7] was 38.9% (active); in assay [8], 60.8% (active).

In the case of `Cc1ccc(S(=O)(=O)Nc2cc(Cl)c(O)c3ncccc23)cc1`, the inhibition in assay [1] is 28.2%; in assay [2], 24.5%; in assay [3], 48.1% (active); in assay [4], 72.1% (active); in assay [5], 62.2% (active); in assay [6], 62% (active).

For the compound `Cc1ccc(CSC(Nc2ccc(F)cc2)=C(C#N)C#N)cc1`, the inhibition in assay [1] was 4.71%; in assay [2], 28.5%; in assay [3], 19.4%; in assay [4], 59.8% (active); in assay [5] it was 59.9% (active); in assay [6], 45% (active). In addition, the inhibition in assay [7] is 12.8%; in assay [8], 31.9%.

In the case of `NS(=O)(=O)c1ccc(Sc2nc3ccccc3s2)c([N+](=O)[O-])c1`, the inhibition in assay [1] is 53.3% (active); in assay [2] it was 27.4%; in assay [3] it was 78.7% (active); in assay [4], 75.3% (active); in assay [5] it was 67.5% (active); in assay [6], 55.2% (active). The inhibition is 33% in assay [7] and 58.3% (active) in assay [8].

On to `Cc1sc(NC(=O)c2ccco2)c(C(c2cccnc2)N2CCN(c3ccc(F)cc3)CC2)c1C` (stereo not drawn), for which the inhibition in assay [1] was 19.5%; in assay [2], 31.9% (active); in assay [3] it was 24.4%; in assay [4], 61.9% (active); in assay [5] it was 60.2% (active); in assay [6], 53.9% (active).

`COC(=O)/C=C/C(=O)Nc1cccc(C(F)(F)F)c1`: the inhibition in assay [1] is 4.81%; in assay [2], 6.7%; in assay [3], 46.8% (active); in assay [4] it was 46.6% (active); in assay [5], 58.7% (active); in assay [6], 28.6%. The inhibition was 25.8% in assay [7] and 20.4% in assay [8].

For `CCCCCCCCCCCCCCCC[n+]1ccccc1`, the inhibition in assay [1] is 16.6%; in assay [2], 25.1%; in assay [3], 23.1% and 10.5%; in assay [4], 47.2% (active) and 54.5% (active); in assay [5], 57.7% (active) and 48.1% (active); in assay [6], 52.6% (active) and 48.9% (active). Also, the inhibition in assay [7] is 13.5%; in assay [8], -2.51%.

For the compound `c1cnc2c(c1)ccc1cccnc12`, the inhibition in assay [1] was 42.2%; in assay [2] it was 31.6% (active); in assay [3], 70.5% (active) and 77.1% (active); in assay [4] it was 104% (active); in assay [5], 59.1% (active) and 70.5% (active); in assay [6], 50.6% (active) and 74.9% (active).

Consider `COc1cc2c(c(OC)c1OC)-c1ccc(SC)c(=O)cc1C(NC=O)CC2` (stereo not drawn), for which the inhibition in assay [1] is 44.5% (active); in assay [2], 15.7%; in assay [3], 67% (active); in assay [4], 65.8% (active); in assay [5] it was 69.7% (active); in assay [6], 54.5% (active).

Consider `S=C(NCCCc1cnc[nH]1)NCCCN(Cc1ccc(Cl)cc1)c1ccc(Br)cn1`, for which the inhibition in assay [1] is 83.9% (active); in assay [2], 57.4% (active); in assay [3] it was 91.2% (active); in assay [4] it was 102% (active); in assay [5], 96.4% (active); in assay [6], 82.4% (active). Moreover, the inhibition in assay [7] is -0.33%; in assay [8], 51.4% (active).

As to `C/C(=N\NC(N)=S)C12CC3CC(CC(C3)C1)C2`, the inhibition in assay [1] is 41.6%; in assay [2], 32.8% (active); in assay [3] it was 20.4%; in assay [4], 66.1% (active); in assay [5], 71.4% (active); in assay [6], 48.1% (active). The values for the inhibition in assay [7] and in assay [8] were 9.52% and 26.9%, respectively.

What is called inhibition is the drop in the measured response relative to a control, in per cent.
